Not all results are given here.
aSyn UTR act – Activators via SNCA 5'UTR binding, MLPCN; 7.1% of 300,000 active; activity score, % (tested at 7.5 µM), hits read low; AID 1814, 2009; alpha-synuclein 5'UTR reporter, activators screen; in the data active = activity score below about -60%
Starred values were filed as active, the others as inactive.

For O=c1oc2cc(OCc3ccc([N+](=O)[O-])cc3)ccc2c2c1CCCC2 the results were aSyn UTR act -65*.
Screening COc1ccc(C(=O)c2cnc(/N=C/N(C)C)s2)cc1 returned aSyn UTR act -93*.
For Cc1cccc(C(=O)Nc2ccc3ccccc3c2)c1 the results were aSyn UTR act -111*.
Screening CN(C)C=NC(=O)c1cc(C(=O)c2ccc(C(C)(C)C)cc2)c[nH]1 returned aSyn UTR act -87*.
Screening O=C(Nc1cccc([N+](=O)[O-])c1)c1ccn[nH]1 returned aSyn UTR act -106*.
COc1ccc(Br)cc1CN(C)C(C)C(=O)Nc1cc([N+](=O)[O-])ccc1OC (centres undefined) was read as aSyn UTR act 51.
For Clc1cccc(N/N=C/c2ccncc2)c1 the results were aSyn UTR act -117*.
Screening Cc1nc2oc3ccc(F)cc3c(=O)c2cc1C(=O)NC(C)(C)C returned aSyn UTR act -76*.
Screening Cc1cccc(OCCCn2c(=O)sc3ccccc32)c1 returned aSyn UTR act -90*.
Cc1cc(C(=O)COC(=O)c2cc(Cl)ccc2N)c(C)n1Cc1ccco1 was read as aSyn UTR act -157*.
Screening C(=C\c1ccccc1)/CSc1ccccn1 returned aSyn UTR act -187*.
For O=C(Nc1ccc(Cc2ccncc2)cc1)c1ccc([N+](=O)[O-])o1 the results were aSyn UTR act -150*.
`CCCCOc1ccc(Br)cc1/C(C)=N/NC1=NCCN1` gave aSyn UTR act 121.
`CC(C)OC(=O)/C(C#N)=C/c1ccc(-c2ccc(SC(F)F)cc2)o1` gave aSyn UTR act -88*.
Cc1ccc(-c2ccc(C3C(C#N)=C(N)Oc4n[nH]c(C)c43)o2)cc1 (centres undefined) was read as aSyn UTR act -107*.
For c1ccc(CSc2nnc(-c3ccco3)n2Cc2ccco2)cc1 the results were aSyn UTR act -107*.
Screening Nc1cc(Cl)nc(N/N=C/c2c(O)ccc3ccccc23)n1 returned aSyn UTR act -162*.
Screening O=C(Nc1nnc(-c2ccccc2Cl)o1)c1cccnc1 returned aSyn UTR act -94*.
For O=C(COc1ccccc1)Nc1ccccc1Cl the results were aSyn UTR act -165*.
For CN=c1scc(-c2ccccc2F)n1/N=C(\C)c1cccnc1 the results were aSyn UTR act -163*.
Screening O=C(Nc1cc([N+](=O)[O-])ccc1O)c1cccc([N+](=O)[O-])c1 returned aSyn UTR act -96*.
CC(=O)c1ccc(NC(=O)C2CC(=O)N(Cc3ccccc3)C2)cc1 (centres undefined) was read as aSyn UTR act -129*.
Screening COc1ccc(-c2nc(NC(=O)Cn3c(=O)oc4ccccc43)sc2C)cc1 returned aSyn UTR act -70*.
`CC[n+]1c(/C=C/c2ccc(OC(C)=O)c(OC)c2)ccc2ccccc21` gave aSyn UTR act -72*.
Screening Cc1occc1C(=O)N/N=C/c1c[nH]c2ccccc12 returned aSyn UTR act -135*.
Screening c1ccc(OCCOc2ncnc3ccccc23)cc1 returned aSyn UTR act -184*.
For COc1ccccc1C(=O)NNC(=O)c1cccc(C)c1 the results were aSyn UTR act -139*.
O=C(O)Cn1cc(/C=c2/sc3nc4ccccc4n3c2=O)c2ccccc21 was read as aSyn UTR act -162*.
`COC(=O)c1ccc(COc2ccc(C)c(C)c2)o1` gave aSyn UTR act -198*.
Screening Cc1ccc(C(=O)Nc2ccc(SC(F)F)cc2)s1 returned aSyn UTR act -161*.
For O=C(CCc1ccccc1)Nc1cccnc1 the results were aSyn UTR act -63*.
CCC(=O)Nc1cccc(NC(=S)NC(=O)c2ccccc2C)c1 was read as aSyn UTR act -113*.
`COc1cc(/C=C/c2nc3ccccc3c(=O)[nH]2)ccc1OC(F)F` gave aSyn UTR act -195*.
`COc1nc(-c2ccccc2)cc(-c2ccc3c(c2)OCO3)c1C#N` gave aSyn UTR act 64.
For CC(=O)Nc1ccc(-c2cn3ccsc3n2)cc1 the results were aSyn UTR act -71*.
`Cc1sc(NC(=O)c2ccc(Cl)s2)c(C(N)=O)c1C` gave aSyn UTR act -284*.
Screening CC(=O)Nc1ccc2c(c1)C(=O)c1ccccc1C2=O returned aSyn UTR act -185*.
`Cc1cc(NC(=O)c2cccnc2)ccc1Br` gave aSyn UTR act -147*.
Screening Cc1ccccc1OCC(=O)Nc1sc2c(c1C#N)CCC2 returned aSyn UTR act -68*.
For CC(=O)C(Sc1nn(C)c(=S)s1)C(=O)Nc1ccccc1 (centres undefined) the results were aSyn UTR act -99*.
`Cc1ccc(NC(=O)CSc2nnc(-c3cccs3)o2)cc1S(=O)(=O)N(C)C` gave aSyn UTR act -164*.
Screening Cc1ccccc1Nc1cc(C)c2c(O)cccc2n1 returned aSyn UTR act -105*.

Source: PubChem BioAssay
